A selection: hits, their analogues and other compounds. The true share with any hit is near 4%.
HIF-2a block: blocks HIF-2a reporter activity; 786-0 RCC cells HIF-2a reporter, luciferase luminescence, overnight; inhibition, % at 18.8 µM; actives 0.72% (n = 360,000);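 active = inhibition of the luminescence signal of 40% or more relative to plate controls, in a single-dose primary screen at 18.75 µM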
TWEAK-Fn14 inh: TWEAK-Fn14 signaling inhibition | TWEAK-stimulated Fn14 reporter cells, luciferase luminescence, 8 h | AID 1159606 | actives 2% (n = 360,000) | inhibition, % at 10 µM; in the data active = inhibition above about 50%
Peg3 promoter: reduces Peg3 promoter-driven luciferase expression in HeLa; actives 1.7% (n = 360,000); HeLa PEG-Prom luciferase reporter, luminescence, overnight; inhibition, % at 20 µM;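 active = inhibition of at least 50% at 20 µM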
TROY signal inh: blocks TROY-dependent signaling in reporter cells; Q293 LMP1-TROYcd NF-kB luciferase reporter, 4 h; inhibition, % at 10 µM; actives 0.98% (n = 360,000);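 active = compounds whose plate-normalised and pattern-corrected inhibition of the luciferase reporter signal at the single screening dose is 50% or more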
KKLEB cytotox: reduces viability of KKLEB cystic fibrosis airway cells. KKLEB CF airway cells viability, ATPlite luminescence, overnight; stronger effect = lower value; cells stimulated with P. aeruginosa culture filtrate. activity change (cytotoxicity), % at 5 µM. actives 0.36% (n = 360,000). AID 602141;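 active = corrected activity change at or below -50% at 5 µM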
CF NFkB block: blocks PAF-induced NF-kB reporter in cystic fibrosis cells. KKLEB NF-kB-GFP reporter, GFP fluorescence overnight. inhibition, % at 5 µM. actives 0.86% (n = 360,000). AID 588850;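 active = at least 50% inhibition at 5 µM, scaled per plate between neutral and stimulator controls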;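 note: PAF is a Pseudomonas aeruginosa culture filtrate used as stimulus; plate controls were PAF-stimulated DMSO wells for no effect and unstimulated DMSO wells for full effect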
Starred values were filed as active, the others as inactive; . = no result given.

SMILES | HIF-2a block | TWEAK-Fn14 inh | Peg3 promoter | TROY signal inh | KKLEB cytotox | CF NFkB block
c1ccc2c(c1)oc1c(Nc3ccc4c(c3)OCCO4)ncnc12 | -256.3 | 67.4* | -40.5 | -38.7 | -18.2 | 47.0
CC(CCc1ccccc1)NC(=O)CNc1cccc([N+](=O)[O-])c1 (configuration not stated) | 15.2 | -2.5 | 8.4 | -8.7 | 4.1 | 3.8
C#Cc1cccc(Nc2nc(NCc3ccccc3)nc3ccsc23)c1 | -163.8 | 69.3* | -97.8 | 4.5 | -22.6 | 24.7
COc1ccc(C(CNC(=O)c2ccco2)N2CCOCC2)cc1 (configuration not stated) | -28.0 | -30.4 | -9.1 | -4.2 | 2.7 | -9.1
COc1cccc(CNC(=S)Nc2cc(C)cc(C)c2)c1 | 7.7 | 0.1 | 2.9 | -5.6 | 11.0 | 10.0
CCCCC(=O)N/N=C/c1ccc(Sc2cccc3cccnc23)o1 | -17.2 | 107.2* | 2.2 | -9.2 | -11.0 | 15.8
CN(C)CCCN(C(=O)c1ccc2c(c1)OCCO2)c1nc2ccc(Cl)cc2s1 | -195.8 | 18.2 | -11.2 | 37.9 | -10.3 | 15.8
O=C(Nc1ccc(OC(F)F)c(Cl)c1)C(c1ccccc1)c1ccccc1 | 4.1 | 18.5 | 32.6 | 56.6* | 4.2 | 4.5
CN(C)CCN(C)Cc1ccccc1Sc1cccc2ccccc12 | 3.2 | -7.6 | 102.3* | -6.5 | -12.4 | 27.7
O=S(=O)(Nc1nc2ccccc2nc1NCc1ccco1)c1ccc(Cl)cc1 | -3.2 | 18.4 | 25.4 | -3.3 | 1.2 | -1.8
CN(C)c1ccc(C=c2c3ccccc3n3c2c2c([n+]3C)CCCC2)cc1 | 93.1* | 63.5* | 101.9* | 48.3 | 7.0 | -138.9
O=Nc1c2cc(-c3ccccc3)[nH]nc-2c2ccccc12 | -50.0 | 80.1* | 10.4 | 70.7* | -10.9 | -77.0
COC(CNC(=O)c1ccc2nc3ccccc3c(=O)n2c1)OC | -56.2 | 25.5 | 5.3 | 23.5 | 1.8 | -7.3
Cc1nn2cc(-c3ccccc3)nc2[nH]c1=O | -38.4 | -9.8 | -22.3 | -4.3 | -4.3 | 3.8
CNCc1ccccc1Sc1cccc2ccccc12 | 16.6 | 13.3 | 18.9 | 12.5 | 1.6 | -7.3
Cc1ccc(C)c(NC(=O)c2cccc(Oc3ccc([N+](=O)[O-])cc3Cl)c2)c1 | -5.5 | 36.8 | 33.4 | 13.6 | -11.6 | 15.3
Cc1cc(OC(C)C(=O)NC2CC(C)(C)NC(C)(C)C2)c2c(C)c(C)c(=O)oc2c1 (configuration not stated) | -32.1 | 19.4 | -19.1 | -2.6 | 3.8 | -41.6
CC(=O)c1ccc(N2CCN(C(=O)COc3ccc4ccccc4c3)CC2)cc1 | 4.0 | 6.4 | -1.3 | 11.1 | 7.2 | -19.1
CSc1nc(N)nc(SCCS(=O)(=O)c2ccc(Cl)cc2)c1C#N | -3.8 | 20.4 | 32.7 | 21.1 | -65.3* | 23.8
CCOC(=O)CSc1c(-c2ccc(Cl)cc2)[nH]c2ccccc12 | -146.2 | 4.3 | 14.5 | -22.4 | -3.6 | 4.6
CCOc1ccccc1C(=O)N1CCN(c2cccc(Cl)c2)CC1 | 3.6 | -28.4 | 10.0 | 22.7 | -29.9 | 40.6
Cc1cc(O)cc2c1C1CCC3(C)C(O)CCC3C1C=C2 (configuration not stated) | -117.9 | -5.0 | -72.7 | -17.4 | 3.0 | 3.7
O=C(CN1CCCCC1)NC(=O)NC1CCCC1 | -21.9 | -18.2 | -24.1 | -7.8 | 7.5 | 4.0
CN(C)c1ccnc2c[cH-]cc12.[Fe].c1ccc(-[c-]2[c-](-c3ccccc3)[c-](-c3ccccc3)[c-](-c3ccccc3)[c-]2-c2ccccc2)cc1 (configuration not stated) | 7.2 | 33.1 | 95.7* | 8.2 | -28.2 | 28.4
CCOc1ccccc1NC(=O)N1CCCc2ccccc21 | -2.8 | 16.2 | 14.2 | 74.9* | 1.6 | -28.4
SMILES | HIF-2a block | TWEAK-Fn14 inh | Peg3 promoter | TROY signal inh | KKLEB cytotox | CF NFkB block
Cc1c(CCOC(=O)C23CC4(C)CC(C)(CC(C)(C4)C2)C3)sc[n+]1CC(=O)c1ccccc1 | 13.2 | -0.1 | 113.5* | 31.0 | -11.7 | 23.3
O=C(CSc1ncnc2c1sc1ccccc12)Nc1ccc(Br)cc1 | 9.6 | -51.3 | -6.8 | -7.9 | -57.3* | 42.6
CCN(CC)c1ccc(C(=C2C=CC(=[N+](CC)CC)C=C2)c2ccc(N(CC)CC)cc2)cc1 | 97.5* | 103.0* | 105.6* | 90.8* | -101.1* | 91.7*
Cn1nnnc1SC1CC(=O)N(c2ccccc2)C1=O (configuration not stated) | 15.0 | -11.8 | 14.5 | 2.5 | -9.0 | 1.2
Cc1ccc(C(=O)O/N=C(\N)c2ccccn2)cc1C | -5.6 | 99.0* | 76.0* | 80.9* | -11.9 | 0.9
O=C(/C=C/c1ccc(Cl)c([N+](=O)[O-])c1)NCc1cccnc1 | 4.9 | -6.0 | -4.4 | -17.9 | 2.9 | -0.8
O=C(COC(=O)c1ccccc1NS(=O)(=O)c1cccs1)NCC12CC3CC(CC(C3)C1)C2 | 8.1 | 29.7 | 15.1 | 60.5* | 2.1 | 9.1
Cc1ccc(Cl)cc1NC(=O)CC(O)(C(F)(F)F)C(F)(F)F | -42.9 | 31.0 | 40.8 | 53.5* | -18.6 | 17.2
CCCn1c(=O)c(C(=O)Nc2ncccc2O)c(O)c2ccccc21 | 8.1 | 87.0* | -1.4 | 42.8 | 6.3 | 16.0
Cc1c(/C=N/NC(=O)c2ccc(O)cc2)c2ccccn2c1C(=O)c1ccc(F)cc1 | -53.3 | 53.6* | -1.9 | -4.0 | -4.2 | -1.9
N/C(=N\OC(=O)/C=C/c1ccccc1Cl)c1ccccn1 | -22.0 | 75.1* | -53.4 | 68.0* | -25.0 | 5.8
O=C(N/N=C/c1ccc2c(c1)OCO2)c1ccc(NC(=O)c2ccc(F)cc2)cc1 | -21.5 | -8.1 | 13.4 | 8.0 | -7.8 | 14.9
COc1cccc(N2CCN(C(=O)CCCCCNc3nc(=S)[nH]c4ccccc34)CC2)c1 | -0.4 | 53.5* | 62.8* | 70.0* | -20.6 | 3.7
COc1ccc(-n2c(C)c(C(C)=O)c3cc(OC(C)=O)ccc32)cc1 | 35.5 | 83.9* | 15.7 | 52.1* | -10.9 | 83.3*
O=C(CCN1CCc2ccccc2CC1)c1ccc2c(c1)OCCO2 | 16.5 | 0.8 | 105.8* | 11.6 | 3.9 | 9.6
O=C(c1ccco1)N1CCN(C2=NS(=O)(=O)c3ccccc32)CC1 | 10.2 | 85.7* | 7.2 | . | -2.8 | 8.8
CCOC(=O)N1CCN(C(=O)CSCC(=O)Nc2nc(-c3ccccc3)cs2)CC1 | -166.9 | 25.8 | -51.4 | 6.7 | 3.0 | 11.4
O=C(Nc1cnc2ccccn2c1=O)c1ccc(Cl)cc1Cl | -13.9 | 81.8* | 45.7 | 72.7* | -1.0 | -7.4
CCCCSc1nc(C)cc(SCC(=O)N/N=C/c2cccc(OC)c2O)n1 | 19.3 | 103.5* | 53.5* | . | -0.4 | 9.6

High-throughput results from PubChem BioAssay.
